Source: PubChem BioAssay (National Center for Advancing Translational Sciences (NCATS))
Shown are actives, neighbours in structure and some others; about 15% of the full set was active somewhere.
HCMV inh = human cytomegalovirus inhibition; 410,000 tested, 4.5% active; AID 1259415; activity change, negative = inhibition, % at 57.5 µM; HFF cells, HCMV-luciferase reporter, 72 h; stronger effect = lower value; in the data active = activity change below about -60%; inconclusive = no clear call, values can overlap the other calls; inactive = above about -39%; also: % is scaled to controls: 0 for no effect and ±100 for the full control effect
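Inhibition of viral replication was scored as loss of reporter luminescence in HFFs infected with HCMV-luciferase (MOI 1 PFU/cell) for 72 h; compounds tested at 2 doses, normalized to buffer and Salinomycin controls.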
Pf growth 96h = inhibits malaria parasite growth, 96 h | P. falciparum luciferase reporter growth, 96 h | Potency, µM (top dose mostly 28.7 µM), for the others: top-dose activity change, negative = inhibition, hits mostly inhibitors | 320,000 tested, 6.9% active | AID 504834; also: potency is read from the fitted curve at half-maximal effect; % is scaled to controls: 0 for no effect and ±100 for the full control effect
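Parasite growth measured via integrated firefly luciferase reporter in P. falciparum. Infected erythrocytes at 2% hematocrit, 0.05% parasitemia final were treated 96 hours at 37 C under 5% CO2, and luminescence was read.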
Sm TGR block = blocks Schistosoma mansoni thioredoxin glutathione reductase; Q962Y6; purified TGR, DTNB reduction, TNB absorbance 405 nm; Potency, µM (doses to about 114 µM), for the others: top-dose activity change, negative = inhibition, actives largely listed as inhibitors; 360,000 tested, 3% active; also: potency is read from the fitted curve at half-maximal effect; % is scaled to controls: 0 for no effect and ±100 for the full control effect; nearly all actives have a fitted effect of over 60% in size
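Kinetic colorimetric format: TGR-catalysed, NADPH-driven DTNB reduction monitored via TNB absorbance. Enzyme dispensed at 20 nM; compound exposure 15 min at room temperature before reaction start.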
Pf growth 48h = inhibits P. falciparum growth in the first generation, 48 h; P. falciparum luciferase growth in erythrocytes, 48 h; Potency, µM (series often up to 28.7 µM), for inactives: top-dose activity change, negative = inhibition, usual class: inhibitors; 310,000 tested, 5.9% active; AID 504832; also: potency is read from the fitted curve at half-maximal effect; % is scaled to controls: 0 for no effect and ±100 for the full control effect
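Erythrocytes infected with P. falciparum carrying an integrated firefly luciferase reporter (2% hematocrit, 0.1% parasitemia final) were exposed to compounds in RPMI 1640 with 0.5% Albumax at 37 C, 5% CO2. Growth inhibition was scored as reduced luminescence.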
SARS PLpro yeast = blocks SARS-CoV papain-like protease in a yeast assay. Potency, µM (doses to about 32.9 µM), inactives show at the highest dose activity, positive = growth rescue, most hits filed as activators. 330,000 tested, 0.19% active. S. cerevisiae expressing SARS-CoV PLpro, growth rescue; calls by dose curve; also: potency is read from the fitted curve at half-maximal effect; 0% is about no effect; nearly all actives have a fitted effect of over 55% in size
HCV inhibitor = HCV inhibition; Potency, µM (series often up to 41.8 µM), for the others: top-dose activity change, negative = inhibition, hits mostly inhibitors; AID 651820; Huh7.5.1 HCVcc-Cre infection, luciferase reporter, 44 h; 340,000 tested, 3.4% active; also: potency is read from the fitted curve at half-maximal effect; % is scaled to controls: 0 for no effect and ±100 for the full control effect
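Antiviral activity was scored by luciferase reporter output from cells infected with HCVcc-Cre (~0.5 moi) in presence of compound, 44 h infection period, cells seeded 1,000/well 4 h prior.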
* hit, by the source's call; ? = inconclusive; . = no result shown; [ ] = dose if it differs, or a comment. Unless noted, calls follow the shape of the dose curve; as a rule, active = well fitted curve in the direction sought with a large enough effect; inconclusive = small, poorly fitted or top-dose-only effect, or another doubt; inactive = no such curve, though single readings can be large; an effect the other way counts as inactive or inconclusive.

SMILES	HCMV inh	Pf growth 96h	Sm TGR block	Pf growth 48h	SARS PLpro yeast	HCV inhibitor
COc1ccc([N+](=O)[O-])cc1NC(=O)/C=C/C(=O)O	-17.3	?	-13.4%	-1.2%	17.3%	9.6%
COc1ccc(CNC(=O)COC(=O)c2n[nH]c3ccccc23)cc1OC	34.6	?	-24.9%	?	23.7%	10µM*
Cc1onc(-c2c(Cl)cccc2Cl)c1NC(=O)NNc1ccccc1	-8.7	-0.5%	-11.7%	?	-0.3%	15.5%
CCOC(=O)c1c(C)oc2cc(Br)c(O)c(Br)c12	89.9	7.8%	17.9%	-18.2%	-24.4%	-12.0%
Oc1ccc(Cc2ccccc2)c2cccnc12	-100.5*	.	.	.	.	?
Cc1cc(C)n(CCO)c(=O)n1	29.6	2.33µM*	17.8%	8.9%	8.6%	9.9%
CCOC(=O)NCCc1c(C)nc2c(c(C)nn2C(C)(C)C)c1C	-23.5	0.165µM*	3.5%	.	2.0%	?
N#Cc1ccccc1Cn1c(SCC(=O)NCc2ccccc2)nc2ccccc21	?	.	0.3%	.	.	.
C/C(=N\NC(N)=S)c1ccccc1	-29.3	?	6.2%	-28.0%	7.0%	-14.3%
O=C(NC(=S)Nc1ccc(-c2ccccc2)cc1)c1ccccc1	31.8	.	.	.	.	-6.5%
COc1ccccc1Nc1nnc(SCC(=O)c2cc(C)n(CC3CCCO3)c2C)s1 (configuration not stated)	-76.1*	4.65µM*	6.6%	10.4µM*	3.2%	?
CCOc1ccc(Nc2nc3cc(S(=O)(=O)CC)ccc3o2)cc1	?	13.1µM*	0.1%	-30.8%	0.9%	-14.2%
COC(=O)c1cc2occc2n1CC(=O)Nc1ccc(C(C)C)cc1	2.0	.	-3.0%	.	.	.
COc1cc(NC(C)=O)c2ncccc2c1[N+](=O)[O-]	-2.9	13.0%	0.1%	11.2%	1.4%	-0.2%
CCOc1ccccc1N(CC)C(=O)c1cc2c(s1)-c1ccccc1S(=O)(=O)C2	-2.6	.	.	.	.	.
O=c1oc2ccccc2c(O)c1CN1CCCCC1	-23.0	14.7µM*	-17.5%	34.8%	-4.3%	11.9%
C[C@]12CCC(=O)C=C1C=CC1C2CC[C@]2(C)C(=O)CCC12 (some centres not stated)	-69.9*	.	.	.	-0.2%	18.6%
Cc1ccc(-c2noc(CCC(=O)NC3CCCC3)n2)cc1	2.1	?	0.3%	8.3%	-5.6%	-14.1%
CN1CCCC(C(=O)c2ccc(Cl)cc2)C1 (configuration not stated)	34.3	?	35.5µM*	0.0%	0.5%	-14.6%
Cc1cc(N2CCCC2)ccc1/C=C1\NC(=S)N(C)C1=O	-22.2	0.0%	-13.9%	81.9%	-0.6%	?
Cc1onc(-c2c(F)cccc2Cl)c1C(=O)Nc1nccs1	?	-18.0%	-14.8%	-11.6%	0.1%	-14.9%
Cc1ccc(S(=O)(=O)c2c(C)nn(-c3ccccc3)c2OC(=O)c2ccc(Br)o2)cc1	37.3	-1.0%	-6.7%	-4.0%	9.4%	1.9%
Cc1cc(C)c(NC(=O)/C=C\C(=O)O)c(Cl)c1	-13.7	15.2%	35.5µM*	16.7%	-72.2%	13.0%
CC(C)(C)NC(=O)c1ccc2nsnc2c1	-7.2	-8.3%	-0.7%	-12.3%	0.8%	-0.3%
Cc1ccc(C2c3c(-c4ccccc4O)n[nH]c3C(=O)N2Cc2ccncc2)cc1 (configuration not stated)	-38.7	?	7.3%	?	5.7%	?
SMILES	HCMV inh	Pf growth 96h	Sm TGR block	Pf growth 48h	SARS PLpro yeast	HCV inhibitor
COc1ccc(-c2cnc(SCC(=O)Nc3nc(C(C)(C)C)cs3)n2Cc2ccco2)cc1	-19.5	?	-35.9%	13.1µM*	-16.3%	4.47µM*
CC(C)(C)n1nnnc1C(c1ccccc1)N1CCCN(Cc2ccc(F)cc2)CC1 (configuration not stated)	-0.9	.	.	.	.	.
CCC(C)c1ccc(NC(=O)N2CCN(C(=O)C3CCCO3)CC2)cc1 (configuration not stated)	14.1	-0.2%	-0.2%	6.2%	0.5%	.
COc1cc2cc(C)c(SCC(=O)N3CCN(C(=O)c4ccco4)CC3)nc2cc1OC	-9.1	?	17.8µM*	?	-1.1%	?
C=C(c1ccccc1)[C@H](C#N)C1CCCC1	14.7	.	.	.	.	.
CN(C)CCCN(C(=O)c1ccc(S(=O)(=O)N2CCc3ccccc3C2)cc1)c1nc2ccc(F)cc2s1	14.5	?	-1.2%	13.1µM*	-0.5%	?
Cc1ccc(NC(=O)C2CCN(S(=O)(=O)c3ccc4c(c3)OCCO4)CC2)nc1	-26.9	5.6%	-4.2%	?	5.3%	-7.1%
CCOC(=O)c1c(NC(=O)C2CC2)sc2c1CC(C)(C)OC2	-16.2	-4.1%	15.7%	11.7µM*	-1.2%	?
O=C(c1cccc(C(F)(F)F)c1)N1CCOc2ccccc21	-1.2	0.8%	5.7%	13.1µM*	-0.1%	0.1%
Cc1ccc(-n2ncc3c(N4CCC(C(N)=O)CC4)ncnc32)c(C)c1	.	.	3.5%	3.6%	0.3%	14.4%
CN1CCN(c2ccc(NC(=O)C(C)(c3ccccc3)c3ccccc3)cc2)CC1	-35.8	?	-0.7%	13.1µM*	-0.4%	?
COc1ccccc1C(=O)Nc1nnc(SCC(=O)NCC2CCCO2)s1 (configuration not stated)	59.3	75.4%	-19.8%	184.9%	0.5%	-1.2%
Cc1cc(NN=Cc2ccccn2)nc2ccccc12	-100.2*	.	.	.	.	.
CCOc1cc(CNc2cccc3[nH]c(C)nc23)ccc1OC	-27.2	18.2%	-28.0%	11.7µM*	-2.2%	?
O=c1c2ccccc2nc(/C=C\c2ccc(F)cc2)n1-c1ccccc1F	-13.6	.	3.8%	.	.	.
CCN(CC)c1ccc(NC(=O)c2cccc(C)c2)cc1S(=O)(=O)Nc1ccccc1OC	-15.5	2.94µM*	-14.8%	7.38µM*	-13.9%	-10.6%
Cc1ccc(-c2nc(CS(=O)CC(=O)NCc3ccco3)c(C)o2)cc1 (configuration not stated)	-33.9	-8.3%	50.1µM*	13.5%	24.7%	-6.7%
